An excerpt weighted towards active compounds, which were near 2.9% of everything screened.
PAFAH2 FP inh – PAFAH2 (human) inhibition; Q99487; 340,000 compounds, 0.99% hits; recombinant PAFAH2, FP-rhodamine activity probe, fluorescence polarization; inhibition, % at 3.39 µM;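 active means inhibition above the mean over all tested compounds plus 3 SD, cut at about 30% in these data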;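 further: inhibitors block probe labeling of enzyme so polarization drops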
LYPLA1 counter – LYPLA1 (human) inhibition in PME1 counter-screen. O75608. recombinant LYPLA1, FP-Rh probe fluorescence polarization. inhibition, % at 5.9 µM. 320,000 compounds, 0.16% hits. AID 2174;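 active means inhibition above the mean of all tested compounds plus 3 SD, set per campaign, cut at about 14% in these data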;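 further: inhibitors block serine hydrolase probe labeling of LYPLA1 so polarization falls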
Target sequence (O75608 whole entry, looked up): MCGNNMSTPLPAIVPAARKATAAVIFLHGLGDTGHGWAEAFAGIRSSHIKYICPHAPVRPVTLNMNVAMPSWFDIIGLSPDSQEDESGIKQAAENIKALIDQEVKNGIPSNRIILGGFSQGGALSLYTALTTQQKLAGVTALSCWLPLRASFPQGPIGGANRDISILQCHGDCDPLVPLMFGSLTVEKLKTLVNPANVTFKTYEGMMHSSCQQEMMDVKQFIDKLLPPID
PAFAH1B2 FP inh – blocks human PAF acetylhydrolase 1b catalytic subunit 2 | recombinant PAFAH1B2, FP-rhodamine activity probe, fluorescence polarization | 340,000 compounds, 1.2% hits | inhibition, % at 3.39 µM | P68402;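 active means inhibition above the mean of all tested compounds plus 3 SD, cut at about 24% in these data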
Target sequence (P68402 whole entry, looked up): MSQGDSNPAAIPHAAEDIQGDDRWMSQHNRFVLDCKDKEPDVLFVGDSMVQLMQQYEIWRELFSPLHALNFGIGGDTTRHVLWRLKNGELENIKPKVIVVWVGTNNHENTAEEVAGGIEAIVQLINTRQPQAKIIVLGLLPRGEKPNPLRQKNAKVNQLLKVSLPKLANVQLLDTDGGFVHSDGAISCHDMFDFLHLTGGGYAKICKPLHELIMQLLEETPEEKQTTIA
LYPLA2 inh – blocks human lysophospholipase 2, a PME1 counter-screen; O95372; recombinant LYPLA2, FP-Rh probe fluorescence polarization; inhibition, % at 5.9 µM; 320,000 compounds, 0.38% hits; AID 2177;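 active means inhibition above the screen-wide mean plus 3 SD, limit set per campaign, cut at about 26% in these data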
PAFAH1B3 FP inh – inhibitors of human PAFAH1B3. inhibition, % at 3.39 µM. recombinant PAFAH1B3, FP-rhodamine probe, fluorescence polarization. 340,000 compounds, 0.28% hits;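 active means inhibition above the screen-wide average of all tested compounds plus 3 SD, cut at about 25% in these data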
pPAFAH FP inh – pPAFAH (human) enzyme inhibition | inhibition, % at 3.39 µM | 330,000 compounds, 1.5% hits | AID 463082 | recombinant pPAFAH, FP-rhodamine probe fluorescence polarization;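 active means inhibition above the mean inhibition across the screen plus 3 SD, cut at about 25% in these data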;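 further: inhibitors block binding of the rhodamine activity-based probe so polarization drops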
Hits are given with their value.

Results for COc1ccc(OC)c(CN2CCN(C(=O)c3cccc(S(=O)(=O)Nc4ccc(C)cc4)c3)CC2)c1 ?
PAFAH2 FP inh: inactive; LYPLA1 counter: inactive; PAFAH1B2 FP inh: inactive; LYPLA2 inh: inactive; PAFAH1B3 FP inh: inactive; pPAFAH FP inh: 24.6

Results for Cc1cc2c(cc1C)NC(=O)CC(c1ccccc1)=N2 ?
PAFAH2 FP inh: inactive; PAFAH1B2 FP inh: inactive; PAFAH1B3 FP inh: inactive

What do the screens show for `O=C(O)c1ccc(N=Nc2c(O)[nH]c3ccc(Br)cc23)cc1`?
PAFAH2 FP inh: inactive; LYPLA1 counter: inactive; PAFAH1B2 FP inh: 33; LYPLA2 inh: inactive; PAFAH1B3 FP inh: inactive; pPAFAH FP inh: inactive

Results for N/C(=N\OC(=O)CCCOc1ccccc1)c1ccc(Br)cc1 ?
PAFAH2 FP inh: inactive; LYPLA1 counter: inactive; PAFAH1B2 FP inh: 81; LYPLA2 inh: inactive; PAFAH1B3 FP inh: inactive; pPAFAH FP inh: inactive

What do the screens show for `Cc1ccc(-c2nnc(COC(=O)c3ccco3)o2)cc1`?
PAFAH2 FP inh: inactive; LYPLA1 counter: inactive; PAFAH1B2 FP inh: inactive; LYPLA2 inh: inactive; PAFAH1B3 FP inh: inactive; pPAFAH FP inh: inactive

How did Cc1oc2c(cc(NS(=O)(=O)c3ccc(F)cc3)c3ccccc32)c1C(=O)O do in these assays?
PAFAH2 FP inh: inactive; LYPLA1 counter: inactive; PAFAH1B2 FP inh: inactive; LYPLA2 inh: inactive; PAFAH1B3 FP inh: inactive; pPAFAH FP inh: inactive

Results for O=C(N[C@@H](Cc1ccc(Br)cc1)C(=O)O)OCC1c2ccccc2-c2ccccc21 ?
PAFAH2 FP inh: inactive; LYPLA1 counter: inactive; PAFAH1B2 FP inh: 70; LYPLA2 inh: inactive; PAFAH1B3 FP inh: inactive; pPAFAH FP inh: inactive

Results for O=C(Cc1ccc(F)cc1)c1ccc(O)cc1O ?
PAFAH2 FP inh: inactive; LYPLA1 counter: inactive; PAFAH1B2 FP inh: 24.5; LYPLA2 inh: inactive; PAFAH1B3 FP inh: inactive; pPAFAH FP inh: inactive

What do the screens show for `Cc1cccc(NS(=O)(=O)c2cccc(C(=O)N3CCN(S(=O)(=O)c4ccccc4)CC3)c2)c1`?
PAFAH2 FP inh: inactive; LYPLA1 counter: inactive; PAFAH1B2 FP inh: 28.9; LYPLA2 inh: inactive; PAFAH1B3 FP inh: inactive; pPAFAH FP inh: inactive

How did O=C(N/N=C/c1cc([N+](=O)[O-])cc([N+](=O)[O-])c1O)/C(=C\c1cccs1)NC(=O)c1ccccc1 do in these assays?
PAFAH2 FP inh: inactive; LYPLA1 counter: inactive; PAFAH1B2 FP inh: inactive; LYPLA2 inh: inactive; PAFAH1B3 FP inh: inactive; pPAFAH FP inh: 30.8

What do the screens show for `CCN(C(=O)CSc1nnc(-c2cccs2)n1N)c1c(N)n(Cc2ccccc2)c(=O)[nH]c1=O`?
PAFAH2 FP inh: inactive; LYPLA1 counter: inactive; PAFAH1B2 FP inh: inactive; LYPLA2 inh: inactive; PAFAH1B3 FP inh: inactive; pPAFAH FP inh: inactive

Results for CCCn1c(SCC(=O)Nc2ccc(OC)cc2)nnc1-c1ccncc1 ?
PAFAH2 FP inh: inactive; LYPLA1 counter: inactive; PAFAH1B2 FP inh: inactive; LYPLA2 inh: inactive; PAFAH1B3 FP inh: inactive; pPAFAH FP inh: inactive

How did O=C(OCc1c(Cl)cccc1Cl)c1ccncc1 do in these assays?
PAFAH2 FP inh: inactive; LYPLA1 counter: inactive; PAFAH1B2 FP inh: inactive; LYPLA2 inh: inactive; PAFAH1B3 FP inh: inactive; pPAFAH FP inh: 27

How did N/C(=N\OC(=O)CCC1CCCCC1)c1ccc([N+](=O)[O-])cc1 do in these assays?
PAFAH2 FP inh: inactive; LYPLA1 counter: inactive; PAFAH1B2 FP inh: 25; LYPLA2 inh: inactive; PAFAH1B3 FP inh: inactive; pPAFAH FP inh: inactive

How did COc1ccc(OC)c(-c2cc(C(=O)Nc3cc(C)on3)no2)c1 do in these assays?
PAFAH2 FP inh: inactive; LYPLA1 counter: inactive; PAFAH1B2 FP inh: inactive; LYPLA2 inh: inactive; PAFAH1B3 FP inh: inactive; pPAFAH FP inh: inactive

How did COc1ccc(-n2c(N)c(C(=O)NCC3CCCO3)c3nc4ccccc4nc32)c(OC)c1 (stereo unspecified) do in these assays?
PAFAH2 FP inh: inactive; LYPLA1 counter: inactive; PAFAH1B2 FP inh: inactive; LYPLA2 inh: inactive; PAFAH1B3 FP inh: inactive; pPAFAH FP inh: inactive

Results for COc1ccc(Oc2nc3ccccc3nc2C(F)(F)F)cc1 ?
PAFAH2 FP inh: inactive; LYPLA1 counter: inactive; PAFAH1B2 FP inh: inactive; LYPLA2 inh: inactive; PAFAH1B3 FP inh: inactive; pPAFAH FP inh: inactive

What do the screens show for `COc1cc(C2(c3ccc(O)c(OC)c3)C(=O)Nc3c(Br)cc(Br)cc32)ccc1O`?
PAFAH2 FP inh: inactive; LYPLA1 counter: inactive; PAFAH1B2 FP inh: 25; LYPLA2 inh: inactive; PAFAH1B3 FP inh: inactive; pPAFAH FP inh: inactive

How did Cc1ccccc1NC(=O)CSc1nnc2ccc(-c3ccccn3)nn12 do in these assays?
PAFAH2 FP inh: inactive; LYPLA1 counter: inactive; PAFAH1B2 FP inh: inactive; LYPLA2 inh: inactive; PAFAH1B3 FP inh: inactive; pPAFAH FP inh: inactive

What do the screens show for `Cc1ccc(C)c(S(=O)(=O)N2CCN(C(=O)CCC(=O)NCc3ccc(Cl)cc3)CC2)c1`?
PAFAH2 FP inh: inactive; LYPLA1 counter: inactive; PAFAH1B2 FP inh: inactive; LYPLA2 inh: inactive; PAFAH1B3 FP inh: inactive; pPAFAH FP inh: inactive

What do the screens show for `Cc1ccc(S(=O)(=O)Nc2ccccc2-c2ccccc2NS(=O)(=O)c2ccc(C)cc2)cc1`?
PAFAH2 FP inh: inactive; LYPLA1 counter: inactive; PAFAH1B2 FP inh: 58.8; LYPLA2 inh: inactive; PAFAH1B3 FP inh: inactive; pPAFAH FP inh: 25.2

Assay outcomes (PubChem BioAssay)
